Screening data (PubChem BioAssay)
TGFb inhibitor: qHTS for Inhibitors of TGF-b. HepG2 CAGA-GFP TGF-b/SMAD3 reporter, GFP fluorescence, 18 h; TGF-beta stimulated, 500 pg/mL final. Potency, µM (top dose mostly 46.1 µM), without a hit: at the highest dose activity, negative = inhibition, usual class: inhibitors. hit rate 1.2% among 410,000. AID 588855, 2011; note: potency is the fitted concentration of half-maximal effect; % is set by controls: 0 for no effect and ±100 for the full control effect; nearly all actives have a fitted effect of over 65% in size
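Inhibition was scored as loss of TGF-beta-induced (500 pg/mL final, 18 hours, 37 degrees C) GFP in HEPG2 cells carrying a CAGA-GFP reporter, in DMEM with 1% FBS. Well GFP was summed per cell; Activity was normalised to unstimulated and stimulated DMSO wells, then concentration-response fitting.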
IL-1B inflam inh: qHTS for Inhibitors of Inflammasome Signaling: IL-1-beta AlphaLISA Primary Screen; hit rate 4.7% among 360,000; activity change, % at 57.5 µM; AID 743279, 2014; THP-1 LPS/ATP IL-1B secretion, AlphaLISA, 16 h; stronger effect = lower value; in the data active = activity change below about -50%; inconclusive = mostly about -30% to -49%; note: % is set by controls: 0 for no effect and ±100 for the full control effect
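Secreted IL-1B measured by AlphaLISA bead assay after 16 h compound exposure of THP-1 cells; compounds (final up to 57.5 uM) added 1 h before LPS (250 ng/mL) and ATP (1.25 mM) stimulation; lower signal means less secretion.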
TDP1 cell CPT: qHTS for Inhibitors of human tyrosyl-DNA phosphodiesterase 1 (TDP1): qHTS in cells in presence of CPT | chicken DT40 Tdp1-/-;hTDP1 cells + 20 nM CPT, ATP luminescence, 48 h | Potency, µM (top dose mostly 46.2 µM), inactives show at the highest dose activity change, negative = growth inhibition, most hits filed as inhibitors | hit rate 12% among 420,000; note: potency is the fitted concentration of half-maximal effect; % is set by controls: 0 for no effect and ±100 for the full control effect; nearly all actives have a fitted effect of over 55% in size
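Chicken DT40 Tdp1-/- cells stably complemented with human TDP1 were seeded at 400 cells/well in medium containing 20 nM camptothecin, exposed to pin-transferred compounds, and grown at 37 °C for at least 48 hr. Viability was read as ATP luminescence.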
ASM inhibitor: Inhibitors of Secretory Acid Sphingomyelinase (S-ASM): qHTS; placental ASM, HMU-PC fluorogenic substrate, 60 min; Potency, µM (titrated, usually from 57.5 µM), without a hit: at the top dose activity change, negative = inhibition, hits mostly inhibitors; hit rate 0.006% among 340,000; note: potency is the fitted concentration of half-maximal effect
Target sequence (P17405 47-631 limits assumed): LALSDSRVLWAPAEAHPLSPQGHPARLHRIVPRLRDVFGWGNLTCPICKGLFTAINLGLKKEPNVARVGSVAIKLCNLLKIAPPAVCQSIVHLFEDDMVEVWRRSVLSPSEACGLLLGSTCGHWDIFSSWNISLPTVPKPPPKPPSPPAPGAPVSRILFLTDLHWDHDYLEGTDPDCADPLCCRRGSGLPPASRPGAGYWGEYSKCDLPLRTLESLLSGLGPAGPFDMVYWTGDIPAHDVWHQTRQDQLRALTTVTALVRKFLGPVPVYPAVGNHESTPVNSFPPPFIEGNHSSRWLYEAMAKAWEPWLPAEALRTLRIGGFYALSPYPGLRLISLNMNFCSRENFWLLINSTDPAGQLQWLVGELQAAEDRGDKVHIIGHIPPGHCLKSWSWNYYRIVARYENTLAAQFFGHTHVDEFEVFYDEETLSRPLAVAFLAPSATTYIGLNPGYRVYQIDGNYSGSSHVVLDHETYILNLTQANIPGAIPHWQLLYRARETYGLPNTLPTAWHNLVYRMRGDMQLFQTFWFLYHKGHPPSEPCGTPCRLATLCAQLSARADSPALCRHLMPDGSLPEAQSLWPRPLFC
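HMU-PC0 cleavage (9 uM final) by human placental ASM, 60 min at 37 °C following 10 min compound exposure at RT; stopped at pH 10, fluorescence Ex 386/Em 447 nm.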
HepG2 viability: qHTS for Inhibitors of TGF-b: Cytotox Counterscreen. hit rate 0.76% among 410,000. Potency, µM (titrated, usually from 46.1 µM), without a hit: at the top dose activity change, negative = cytotoxicity, usual class: cytotoxic. HepG2 CAGA-GFP viability, ATP luminescence, 18 h; note: potency is the fitted concentration of half-maximal effect
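HepG2 CAGA-GFP cells (1000/well, DMEM with 1% FBS) received compound, then TGF-beta at 500 pg/mL final, and were incubated 18 hours at 37 degrees C. Viability was read by CellTiter-Glo luminescence. Media-only wells were set as complete cell-killing and DMSO as no toxicity.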
DT40 TDP1 no CPT: qHTS for Inhibitors of human tyrosyl-DNA phosphodiesterase 1 (TDP1): qHTS in cells in absence of CPT. hit rate 15% among 420,000. DT40 Tdp1-/- hTDP1 cells, no CPT, ATP luminescence, 48 h. Potency, µM (top dose mostly 46.2 µM), for inactives: top-dose activity change, negative = growth inhibition, actives largely listed as inhibitors; note: potency is the fitted concentration of half-maximal effect; % is set by controls: 0 for no effect and ±100 for the full control effect; nearly all actives have a fitted effect of over 55% in size
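Cells were dispensed at 400 per well, compounds added by pin tool, plates incubated ≥48 hr at 37 °C, then CellTiter-Glo added for 30 min at room temperature before luminescence reading. Line: DT40 Tdp1-/- complemented with hTDP1; camptothecin omitted.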
An asterisk follows results filed as active; ? = inconclusive; . = no result shown; [ ] = another dose, or the depositor's remark. Sampled rows, rich in hits. Any-hit rate of the full collection: about 19%. Unless noted, calls come from the whole dose curve; as a rule, active = well fitted curve in the direction sought with a large enough effect; inconclusive = small, poorly fitted or top-dose-only effect, or another doubt; inactive = no such curve, though single readings can be large; an effect the other way counts as inactive or inconclusive.

SMILES | TGFb inhibitor | IL-1B inflam inh | TDP1 cell CPT | ASM inhibitor | HepG2 viability | DT40 TDP1 no CPT
COc1ccc(N2C(=O)CC(Sc3nnc(-c4ccccc4F)n3C)C2=O)cc1 (configuration not stated) | 18.5% | 18.2 | 4.11µM* | -3.0% | 0.2% | 5.17µM*
COc1ccc(C=C2C(=O)OC(C)(C)OC2=O)cc1OC | 6.5% | -0.7 | -1.5% | 6.4% | 0.4% | -10.5%
CCOC(=O)c1[nH]c(C)c(CCC(=O)N2CCN(c3cccc(OC)c3)CC2)c1C | 11.3% | . | ? | . | 0.8% | ?
Cc1cc(Cn2nc(-c3ccccc3C)cc2C(=O)O)on1 | ? | 22.5 | 10.8% | 4.3% | 12.2% | 11.4%
COc1cc(Nc2ccc(S(=O)(=O)N3CCN(C)CC3)cc2[N+](=O)[O-])cc(OC)c1 | ? | -28.6 | ? | -4.9% | 10.7% | ?
C/C(O)=C(\N=Nc1cc(C)ccc1O)C(N)=O | -20.5% | 30.2 | ? | -10.3% | -30.5% | 20.6µM*
COc1cc2c(cc1OC)C(c1cccs1)N(C(=O)c1cccnc1)CC2 (configuration not stated) | 0.8% | 49.5 | 4.61µM* | -0.6% | -2.3% | 2.91µM*
COc1ccccc1OCC(=O)Nc1nc(C)c(C)s1 | -14.5% | 7.6 | 3.0% | 2.8% | -6.6% | ?
Cc1c(/C=C/C(=O)c2ccccc2)cnn1C | 1.9% | -17.6 | ? | 7.2% | -22.0% | ?
COCc1ccc(C(=O)N2CCCC(N3CCN(c4cccc(Cl)c4)CC3)C2)s1 (configuration not stated) | -5.6% | 17.6 | ? | . | -2.6% | ?
C[C@@H](N)C(=O)N[C@H]1CCC2C3CC=C4C[C@@H](O)CC[C@]4(C)C3CC[C@@]21C (some centres not stated) | 25.1% | 106.5 | -23.5% | -1.5% | -12.6% | ?
CC(=O)Nc1ccc(NC(=O)COC(=O)c2ccc([N+](=O)[O-])o2)cc1 | -14.3% | 37.9 | -24.4% | 0.3% | -16.4% | ?
CCCN(CCC)Cc1cc(=O)oc2cc(C)c(C)cc12 | ? | 15.1 | ? | . | -2.7% | ?
CCOc1ccccc1NC(=O)c1c(NCc2sccc2C)sc2c1CCC(C)C2 (configuration not stated) | . | . | 6.51µM* | . | -34.7% | 6.51µM*
CSc1ccc(CCNC(=O)c2cc(-c3ccccc3)c(N3CCOCC3)s2)cc1 | 2.6% | -11.8 | ? | -6.2% | -3.9% | 16.4µM*
COC(=O)c1ccccc1NC(=O)c1noc2c1CC(C(C)(C)C)CC2 (configuration not stated) | 4.7% | 6.4 | ? | -9.3% | 0.2% | 20.6µM*
COc1ccc2c(CC(=O)Nc3nccs3)coc2c1 | -14.5% | -20.3 | -4.4% | -1.1% | 1.8% | -17.8%
O=C(Cn1cnc2c(NCc3ccccc3)ncnc21)NCc1ccc2[nH]ccc2c1 | 2.8% | 25.6 | 1.7% | -2.4% | -7.2% | -4.4%
O=C(CN1C(=O)C2(OCCO2)c2cc(Br)ccc21)NO | 11.2% | -55.4* | 19.1% | -1.7% | -2.6% | -12.4%
O=C(O)c1c(Cl)cccc1Nc1ccccc1 | 10.7% | -3.2 | -9.7% | 6.8% | -9.6% | 23.1µM*
CCOc1ccccc1N1CC(c2nc3ccccc3n2CCOc2ccc(C(C)(C)C)cc2)CC1=O (configuration not stated) | -24.2% | . | ? | . | -40.5% | ?
COc1cc2c(cc1OC)C(=O)N1[C@H]3c4cc(Cl)ccc4OC[C@@H]3[C@H](c3ccccc3)[C@]1(C)C(=O)N2 | ? | -50.1* | 20.6µM* | -1.7% | -30.8% | 18.4µM*
O=C(CCCCn1c(=O)[nH]c2ccccc2c1=O)N1CCN(c2cccc(C(F)(F)F)c2)CC1 | -7.8% | -27.1 | 16.4µM* | -12.6% | -27.7% | ?
Cc1cc(-c2ccccc2)n(-c2cc(N/N=C/c3ccccc3O)ncn2)n1 | ? | 49.5 | 4.61µM* | -16.5% | -11.5% | 3.26µM*
O=C(C1CCCN(S(=O)(=O)c2ccc(F)cc2)C1)N1CCCC1 (configuration not stated) | 0.0% | 28.6 | 12.3% | 3.3% | 30.5% | -6.7%
SMILES | TGFb inhibitor | IL-1B inflam inh | TDP1 cell CPT | ASM inhibitor | HepG2 viability | DT40 TDP1 no CPT
CCN1CCC(N(Cc2ccc(F)cc2)C(=O)Nc2cccc(C(F)(F)F)c2)CC1 | ? | . | 16.4µM* | . | -95.7% | 16.4µM*
CCC(C)CN1C(=O)CSCC1(C)C(=O)Nc1c(C)cccc1C (configuration not stated) | . | 8.9 | 11.3% | . | . | 15.9%
O=C(CCn1c(=O)[nH]c2ccccc2c1=O)N1CCN(c2cccc(C(F)(F)F)c2)CC1 | 0.0% | ? | 16.4µM* | -13.2% | -36.2% | 18.4µM*
CC1Cc2ccccc2N1S(=O)(=O)c1cccc(C(=O)N2CCCCC2)c1 (configuration not stated) | -27.7% | ? | 20.6µM* | 3.9% | -19.6% | 16.4µM*
Cc1ccc(C(=O)NCC(=O)N2CCN(c3cccc(Cl)c3)CC2)s1 | -9.6% | -9.9 | -23.4% | -0.6% | -20.3% | ?
CC1CCN(c2ccc3c(c2)S(=O)(=O)c2cccc(C(=O)NC[C@@H]4CCCO4)c2C3=O)CC1 | -0.3% | 35.3 | 13µM* | -13.4% | 3.3% | ?
COc1cc2c(cc1OC)C(C)N(C(=O)c1cccc([N+](=O)[O-])c1)CC2 (configuration not stated) | -12.3% | -52.9* | ? | 0.9% | -27.9% | ?
COc1cc2c(ccc3cc(OC)c(OC)c(O)c32)cc1O | 6.9% | -5.9 | 7.31µM* | 86.7% | -18.3% | 9.2µM*
Cc1ccc(-c2cc(C(=O)N/N=C/c3ccoc3)c3ccccc3n2)cc1 | -8.8% | -4.6 | ? | -0.6% | -10.0% | ?
COCCNc1nc(NCc2ccccc2OC)c2sccc2n1 | 1.0% | -25.2 | 23.1µM* | . | -25.5% | 16.4µM*
Cn1c(=O)[nH]c(=O)c2c1nc(NN)n2CCOc1ccccc1 | 2.5% | -17.6 | -16.1% | -2.5% | -26.7% | ?
COc1cc(/C=N/N=C(\N)c2nonc2N)cc(OC)c1O | -16.1% | -7.7 | -9.6% | -4.4% | -13.3% | ?
CSc1cccc(NC(=O)N2CCN(S(=O)(=O)c3ccc4c(ccn4C)c3)CC2)c1 | 0.1% | . | . | . | -3.1% | .
COc1ccccc1NC(=O)C1=C(C)Nc2nc(SCc3ccccc3F)nn2C1c1ccncc1 (configuration not stated) | 23.4% | . | -6.3% | . | -2.8% | -23.9%
